In PubChem BioAssay AID651642 (Sanford-Burnham Center for Chemical Genomics, 2012):
The source made the active and inactive calls.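 The calls were made as follows: active = average half-effect concentration of 10 µM or less in every one of the four cell panels; inactive = the rest.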

test system: HL-1; assay: protection of cardiomyocytes from stress damage, SAR follow-up, cell-based, panel, H9c2 and HL-1, H2O2, 2-deoxyglucose, ATP luminescence (AID 651642); conditions: H9c2/HL-1 cardiomyocyte 2-deoxyglucose damage, mean of runs, with 2-deoxyglucose

Row | Structure (SMILES) | outcome
1 | COc1ccc2c(c1OC)C(=O)N1c3ccccc3C(=O)N(Cc3cccc(F)c3)C21 (configuration not stated) | active
2 | COc1cc(-c2cc(C(=O)Nc3cccc(C(=O)N(C)C)c3)c3ccccc3n2)cc(OC)c1OC | inactive
3 | COc1ccc2nc(-c3cc(OC)c(OC)c(OC)c3)cc(C(=O)NCC(=O)Nc3ccc(C(C)=O)cc3)c2c1 | active
4 | COc1cc(-c2cc(C(=O)NCC(=O)Nc3cccc(C(C)=O)c3)c3cccc(Cl)c3n2)cc(OC)c1OC | active
5 | COc1cc(-c2cc(C(=O)Nc3cccc(C(=O)Nc4ccccc4)c3)c3ccccc3n2)cc(OC)c1OC | active
6 | COc1cc(-c2cc(C(=O)Nc3cccc(C(=O)N4CCOCC4)c3)c3ccccc3n2)cc(OC)c1OC | inactive
7 | COc1cc(-c2cc(C(=O)Nc3cccc(C(N)=O)c3)c3ccccc3n2)cc(OC)c1OC | inactive
8 | COc1cc(-c2cc(C(=O)NCC(=O)Nc3cccc(C(C)=O)c3)c3ccccc3n2)cc(OC)c1OC | active
9 | CCOC(=O)c1cccc(NC(=O)CNC(=O)c2cc(-c3cc(OC)c(OC)c(OC)c3)nc3ccc(F)cc23)c1 | active
10 | COc1cc(-c2cc(C(=O)NCC(=O)Nc3ccc(C(C)=O)cc3)c3cc(C)ccc3n2)cc(OC)c1OC | active
11 | CCOC(=O)c1cccc(NC(=O)c2cc(-c3cc(OC)c(OC)c(OC)c3)nc3ccc(Br)cc23)c1 | inactive
12 | CCOC(=O)c1ccccc1NC(=O)c1cc(-c2cc(OC)c(OC)c(OC)c2)nc2ccccc12 | inactive
13 | COc1ccc2c(c1OC)C(=O)N1c3ccccc3C(=O)N(Cc3ccccc3F)C21 (configuration not stated) | active
14 | COc1ccc2c(c1OC)C(=O)N1c3ccccc3C(=O)N(Cc3ccc(C)cc3C)C21 (configuration not stated) | inactive
15 | CCNC(=O)c1cccc(NC(=O)c2cc(-c3cc(OC)c(OC)c(OC)c3)nc3ccccc23)c1 | active
16 | COc1cc(-c2cc(C(=O)Nc3cccc(C(C)=O)c3)c3cc(Br)ccc3n2)cc(OC)c1OC | inactive

Row | Structure (SMILES) | outcome
17 | COc1cc(-c2cc(C(=O)Nc3cccc(C(=O)NCc4ccccc4)c3)c3ccccc3n2)cc(OC)c1OC | active
18 | COc1cc(-c2cc(C(=O)Nc3cccc(C#N)c3)c3ccccc3n2)cc(OC)c1OC | inactive
19 | COc1ccc2c(c1OC)C(=O)N1c3ccccc3C(=O)N(Cc3ccc(C)cc3)C21 (configuration not stated) | inactive
20 | COc1ccc(NC(=O)CNC(=O)c2cc(-c3cc(OC)c(OC)c(OC)c3)nc3ccccc23)cc1 | active
21 | COc1ccc2c(c1OC)C(=O)N1c3ccccc3C(=O)N(Cc3ccccc3C)C21 (configuration not stated) | active
22 | CCOC(=O)c1cccc(NC(=O)c2cc(-c3cc(OC)c(OC)c(OC)c3)nc3ccc(OC)cc23)c1 | inactive
23 | COC(=O)CNC(=O)c1cc(-c2cc(OC)c(OC)c(OC)c2)nc2ccccc12 | inactive
24 | COc1cc(-c2cc(C(=O)NCC(=O)Nc3ccc(C(C)=O)cc3)c3ccccc3n2)cc(OC)c1OC | inactive
25 | COc1ccc2nc(-c3cc(OC)c(OC)c(OC)c3)cc(C(=O)NCC(=O)Nc3cccc(C(C)=O)c3)c2c1 | active
26 | CCOC(=O)c1cccc(NC(=O)c2cc(-c3cc(OC)c(OC)c(OC)c3)nc3c(Cl)cccc23)c1 | inactive
27 | COc1ccccc1CN1C(=O)c2ccccc2N2C(=O)c3c(ccc(OC)c3OC)C12 (configuration not stated) | active
28 | CCOC(=O)c1cccc(NC(=O)CNC(=O)c2cc(-c3cc(OC)c(OC)c(OC)c3)nc3ccc(OC)cc23)c1 | active
29 | COc1cc(-c2cc(C(=O)NCC(=O)O)c3ccccc3n2)cc(OC)c1OC | inactive
30 | CCOC(=O)c1cccc(NC(=O)c2cc(-c3cc(OC)c(OC)c(OC)c3)nc3cc(Cl)ccc23)c1 | inactive
31 | COc1ccc2c(c1OC)C(=O)N1c3ccccc3C(=O)N(Cc3ccc(F)cc3)C21 (configuration not stated) | inactive
32 | COc1ccc2c(c1OC)C(=O)N1c3ccccc3C(=O)N(Cc3cccc(Br)c3)C21 (configuration not stated) | active
